The results in this text go back to PubChem BioAssay (Tox21).

Records with an inconclusive call do not appear. Entries that show only a call come without a potency. More than one record can exist for a structure, and the calls need not agree. Calls of active or inactive are those of the source. Calls follow the shape of the dose curve; as a rule, active = well fitted cell-killing curve with a large enough effect in the repeat runs; inconclusive = weak or mixed curves, or effect the other way; inactive = flat fitted curve, though single readings scatter.
Potency is read from the fitted curve at half-maximal effect.

A short description of this test: qHTS assay to identify small molecule agonists of the estrogen receptor beta (ER-beta) signaling pathway - cell viability counter screen (AID 1259380). Also: nearly all actives have a fitted effect of over 30% in size. The settings on record: ER-beta-bla HEK293T viability, CellTiter-Glo luminescence, 16 h; series mostly up to 92.4 µM. An excerpt:
National Center for Advancing Translational Sciences [NCATS]
NIH Chemical Genomics Center [NCGC]
U.S. Environmental Protection Agency [EPA]
National Institutes of Environmental Health Sciences [NIEHS]
National Toxicology Program [NTP]
U.S. Food and Drug Administration [FDA]
Estrogen receptor (ER), a nuclear hormone receptor, plays an important role in development, metabolic homeostasis and reproduction. Two subtypes of ER, ER-alpha and ER-beta, have similar expression patterns with some uniqueness in both types. Endocrine disrupting chemicals (EDCs) and their interactions with steroid hormone receptors like ER causes disruption of normal endocrine function. To identify the compounds that activate ER signaling, an ER beta-UAS-bla GripTite cell line (Life Technologies, Madison, WI, USA) containing a beta-lactamase reporter gene under the control of an UAS response element was used to screen Tox21 10K compound library. The cytotoxicity of the Tox21 compound library against the ER-beta-bla cell line was tested in parallel by measuring the cell viability using CellTiter-Glo assay in the same wells.
Tox21 Assay Protocol Summary:
ER-beta-UAS-bla HEK293T cells were dispensed at 2,000 cells/5 uL of assay medium containing 2% charcoal stripped FBS per well into black wall/clear-bottom 1536-well plates using a Multidrop Combi (ThermoFisher Scientific, Waltham, MA) dispenser. After the assay plates were incubated at a 37C and 5% CO2 for 6 hr, 23 nL of compounds dissolved in DMSO, positive controls or DMSO only was transferred to the assay plate by a Pintool station (Kalypsys, San Diego, CA). The plates were incubated at 37C and 5% CO2 for 16 hr. Then 1 uL of LiveBLAzerTM B/G FRET substrate was added using a BioRAPTR FRD (Flying Reagent Dispenser, Aurora Discovery, San Diego, CA) and then the plates were incubated at room temperature for 2 hours, and fluorescence intensity was measured by an Envision plate reader (PerkinElmer, Shelton, CT). For cell viability readout that measures cytotoxicity, 4 uL/well of CellTiter-Glo reagent was added into the assay plates using a FRD. After 30 min incubation at room temperature, the luminescence intensity in the plates was measured using a ViewLux (PerkinElmer) plate reader.
For orientation: In qHTS, concentration-response curves come from the screen itself.
`CCCCCCCCCl`: the Potency entry was “inactive”.

In the case of `c1ccc2c(c1)Oc1ccccc1O2`, the Potency result was “inactive”.

Take `CCNc1nc(NC(C)(C)C)nc(SC)n1`: the Potency entry was “inactive”.

On to `O=c1[nH]c2ccccc2c(=O)o1`, for which the Potency entry is “inactive”.

In the case of `COC(=O)c1ccccc1N`, the Potency entry is “inactive”.

On to `C=CCO`, for which the Potency result is “inactive”.

As for `NCC(O)c1ccc(O)cc1` (stereo not given), the Potency result is “inactive”.

With `O=NN1CCCC1`, the Potency was 20.2 µM (active) and inactive.

In the case of `CN(N=O)c1ccccc1`, the Potency entry is “inactive”.

With `CCOC(=O)c1ccccc1C(=O)OCC`, the Potency result is “inactive”.

For the compound `CCN(CC)c1ccccc1`, the Potency result was “inactive”.

Consider `CCc1cccc(C)c1N(C(=O)CCl)C(C)COC` (stereo not given), for which the Potency result is “inactive”.

As for `O=c1n(Cl)c(=O)n(Cl)c(=O)n1Cl`, the Potency result is “inactive”.

Turning to `CCOP(OCC)OCC`, the Potency entry is “inactive”.

Consider `CCOP(=S)(OCC)SCCSCC`, for which the Potency entry was “inactive”.

Regarding `O=S(=O)(c1ccc(Cl)cc1)c1cc(Cl)c(Cl)cc1Cl`, the Potency entry is “inactive”.

With `[N-]=[N+]=[N-]`, the Potency result is “inactive”.

On to `C#CC(C)(C)NC(=O)c1cc(Cl)cc(Cl)c1`, for which the Potency entry is “inactive”.

`c1ccc(-c2ccccc2)cc1`: the Potency entry was “inactive”.

Turning to `Clc1ccccc1Cl`, the Potency entry is “inactive”.

With `CC(C)C1(C)N=C(c2nc3ccccc3cc2C(=O)O)NC1=O` (stereo not given), the Potency result was “inactive”.

Consider `O=C(NC(=O)c1c(F)cccc1F)Nc1cc(Cl)c(OC(F)(F)C(F)C(F)(F)F)cc1Cl` (stereo not given), for which the Potency result is “inactive”.

Turning to `Cc1[nH]c(=O)n(C(C)(C)C)c(=O)c1Cl`, the Potency entry was “inactive”.

For `CC(Oc1ccc(Cl)cc1Cl)C(=O)O` (stereo not given), the Potency entry is “inactive”.

Regarding `CN1C(=O)CN=C(c2ccccc2)c2cc(Cl)ccc21`, the Potency entry was “inactive”.

Take `ClCCBr`: the Potency result was “inactive”.

Regarding `O=C(O)c1ccccn1`, the Potency entry was “inactive”.

On to `Cc1ccc([N+](=O)[O-])cc1C`, for which the Potency entry is “inactive”.

Turning to `CCCN(CCC)c1c([N+](=O)[O-])cc(C(F)(F)F)cc1[N+](=O)[O-]`, the Potency result was “inactive”.

As to `Nc1ccc(Br)cc1`, the Potency result is “inactive”.

Turning to `Cc1ccc(N)cc1Cl`, the Potency entry was “inactive”.

`Cn1cc(-c2ccccc2)c(=O)c(-c2cccc(C(F)(F)F)c2)c1`: the Potency was 59.6 µM (active).

Take `CC(C)(Cl)Cl`: the Potency result is “inactive”.

Turning to `COC(=O)NC(=S)Nc1ccccc1NC(=S)NC(=O)OC`, the Potency entry is “inactive”.

`CCNc1nc(NC(C)C)nc(SC)n1`: the Potency result is “inactive”.

In the case of `O=c1ccc(=O)[nH][nH]1`, the Potency result is “inactive”.

As to `CC1OC(C)OC(C)O1` (stereo not given), the Potency result was “inactive”.

Regarding `CC(Br)C(=O)O` (stereo not given), the Potency entry is “inactive”.

In the case of `NCCc1ccc(O)cc1`, the Potency was 60.6 µM (active) and inactive.

Regarding `CCCN(CCC)N=O`, the Potency result is “inactive”.
